Reference: PubChem BioAssay (Tox21)
Records with an inconclusive call do not appear. Calls of active or inactive are those of the source. The call rests on the fitted dose curve; in most records, active means well fitted inhibition curve with a large enough effect in the signal ratio in the repeat runs (not every such curve was filed as active); inconclusive means weak or mixed curves, or effect the other way; inactive means no such curve, though single readings can be large or run the other way; the % refers to the signal ratio.

What follows are molecules tested against Vitamin D3 receptor (Homo sapiens) (UniProt P11473) (assay: qHTS assay to identify small molecule antagonists of the vitamin D receptor (VDR) signaling pathway (AID 743223)). Conditions: VDR-UAS-bla HEK293T, beta-lactamase FRET ratio, 16 h; series mostly up to 61 µM.
Sequence of Vitamin D3 receptor (Homo sapiens) (P11473 whole entry, looked up): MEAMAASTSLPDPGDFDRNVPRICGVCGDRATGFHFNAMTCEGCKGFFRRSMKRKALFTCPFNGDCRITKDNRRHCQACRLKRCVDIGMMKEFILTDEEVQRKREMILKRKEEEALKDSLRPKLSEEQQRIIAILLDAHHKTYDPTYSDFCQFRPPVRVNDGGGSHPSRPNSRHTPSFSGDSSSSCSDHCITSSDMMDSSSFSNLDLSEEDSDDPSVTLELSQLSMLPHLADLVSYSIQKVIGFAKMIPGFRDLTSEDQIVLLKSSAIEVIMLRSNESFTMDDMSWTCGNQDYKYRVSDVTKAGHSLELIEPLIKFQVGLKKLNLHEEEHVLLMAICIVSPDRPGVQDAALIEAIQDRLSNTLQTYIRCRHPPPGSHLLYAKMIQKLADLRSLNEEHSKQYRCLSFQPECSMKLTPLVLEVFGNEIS
Text: U.S. Tox21 Program National Center for Advancing Translational Sciences [NCATS] NIH Chemical Genomics Center [NCGC] U.S. Environmental Protection Agency [EPA] National Institutes of Environmental Health Sciences [NIEHS] National Toxicology Program [NTP] U.S. Food and Drug Administration [FDA] Tox21 Assay Overview: The vitamin D receptor (VDR), a member of nuclear hormone receptor superfamily, plays a critical role in calcium homeostasis and bone metabolism. It is also involved in cell differentiation and growth, and thrombogenicity.
Tox21 Assay Protocol Summary: VDR-bla cells were dispensed at 2,000 cells/5 uL of assay medium per well into black wall/clear-bottom 1536-well plates using a Multidrop Combi (Thermo Fisher Scientific, Waltham, MA) dispenser. After the assay plates were incubated at a 37C and 5% CO2 for 4 h, 23 nL of compounds dissolved in DMSO, positive controls or DMSO only was transferred to the assay plate by a Pintool station (Kalypsys, San Diego, CA), followed by addition of 1 uL of 1alpha, 25-Dihydroxy Vitamin D3 (3 nM, final concentration in the wells) using a Bioraptr Flying Reagent Dispenser (FRD) workstation (Beckman Coulter, Indianapolis, IN). The plates were incubated at 37C and 5% CO2 for 16 h, and then 1 uL of LiveBLAzerTM B/G FRET substrate was added using a Bioraptr FRD. The plates were incubated at room temperature for 2 h and fluorescence intensity was measured by an Envision plate reader (PerkinElmer, Shelton, CT).

Row | Structure (SMILES) | outcome
1 | CNP(=O)(OC)Oc1ccc(C(C)(C)C)cc1Cl (stereo not given) | inactive
2 | C/C=C/C=O | inactive
3 | Brc1ccc(Oc2ccccc2)cc1 | inactive
4 | [O-][Cl+]O | inactive
5 | CCOP(O)OCC | inactive
6 | O=C(CBr)Nc1ccc(Cl)cc1C(=O)c1ccccc1F | inactive
7 | [CH3][Sn]([CH3])([Cl])[Cl] | inactive
8 | COC(=O)c1cncn1C(C)c1ccccc1 (stereo not given) | inactive
9 | c1ccc(CN2CCNCC2)cc1 | inactive
10 | CC(C)(CCl)C(=O)Cl | inactive
11 | S=C=NCc1ccccc1 | inactive
12 | COc1nn(C(=O)NS(=O)(=O)c2ccccc2OC(F)(F)F)c(=O)n1C | inactive
13 | CC[C@H]1C[C@H]2[C@@H]3CCC4=CC(=O)CC[C@@H]4[C@H]3CC[C@]2(C)[C@H]1O | inactive
14 | CN(N=O)c1ccc([N+](=O)[O-])cc1 | inactive
15 | CCOP(=S)(Oc1ccc([N+](=O)[O-])cc1)c1ccccc1 (stereo not given) | inactive
16 | Nc1ccc([N+](=O)[O-])cc1[N+](=O)[O-] | inactive
17 | CCOP(=O)(OCC)SCCSCC | inactive
18 | Clc1ccc(C(OCCN2CCCCC2)c2ccccc2)cc1 (stereo not given) | inactive
19 | Cl/C=C\C[N+]12CN3CN(CN(C3)C1)C2 | inactive
20 | Clc1cccc(SC2CCNCC2)n1 | inactive

Row | Structure (SMILES) | outcome
21 | CCCCN(N=O)C(=N)N[N+](=O)[O-] | inactive
22 | C(=NC1CCCCC1)=NC1CCCCC1 | inactive
23 | CC1(C)[C@H](C=C(Cl)Cl)[C@@H]1C(=O)O[C@@H](C#N)c1cccc(Oc2ccccc2)c1 | inactive
24 | O=C1CN=C(c2ccccc2)c2cc(Cl)ccc2N1CC1CC1 | inactive
25 | COc1c(C(C)(C)C)cc([N+](=O)[O-])c(C)c1[N+](=O)[O-] | inactive
26 | O=NN1CCNCC1 | inactive
27 | ClCC(Br)CBr (stereo not given) | inactive
28 | CCCCCCCCCC(=O)O[C@H]1CC[C@H]2[C@@H]3CCC4=CC(=O)CC[C@@H]4[C@H]3CC[C@]12C | inactive
29 | CC(=O)NC1CCSC1=O (stereo not given) | inactive
30 | CCOC(=O)C(Cl)C(C)=O (stereo not given) | inactive
31 | CCCCCCC#N | inactive
32 | CC(C)N(CCC(C(N)=O)(c1ccccc1)c1ccccn1)C(C)C (stereo not given) | inactive
33 | C=CCC1([C@H](C)CCC)C(=O)NC(=O)NC1=O | inactive
34 | Cc1ccc(N)cc1C | inactive
35 | CC(C)(Cl)[N+](=O)[O-] | inactive
36 | O=Cc1ccc2c(c1)OCO2 | inactive
37 | Nc1nc(N)nc(N)n1 | inactive
38 | Nc1ccc(N=Nc2ccc(-c3ccc(N=Nc4c(S(=O)(=O)O)cc5cc(S(=O)(=O)O)c(N=Nc6ccccc6)c(O)c5c4N)cc3)cc2)c(N)c1 | inactive
39 | Cn1sc(Cl)cc1=O | inactive
40 | O=C(O)C(F)(F)C(F)(F)C(F)(F)C(F)(F)C(F)(F)C(F)(F)C(F)(F)C(F)(F)C(F)(F)C(F)(F)F | inactive
